The nature of the test: NCI Yeast Anticancer Drug Screen. Data for the wt2 strain (AID 169).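 Further: 0% = growth of vehicle-treated yeast cultures.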 The conditions noted are these: S. cerevisiae wt2 strain growth inhibition, stronger effect = higher value. As for the experimental part: Growth inhibition of yeast strains with defined genetic alterations is measured as a screen for potential anti-cancer activity. Selected strains with alterations in DNA damage repair or cell cycle control were exposed to compounds and growth inhibition was measured relative to vehicle treated controls. The strain used in this assay is wt2

Compounds without any hit were thinned out: in the full panel of roughly 79,000, 15% have a hit. Unmarked numbers belong to inactive results. Active and inactive are the calls of the source. No stated cut-off is given here; in the data, active means growth inhibition above about 70%; inactive means the rest.

Results on eight compounds are retold here after PubChem BioAssay (NCI).

On to `CCC(C)(c1ccc(O)c(C)c1)c1ccc(O)c(C)c1`, for which the growth inhibition is, setting by setting: (at 1.2 µM) -33%; (at 3.7 µM) -31%; (at 11.0 µM) 45%; (at 33.0 µM) 98% (active); (at 100.0 µM) 99% (active).

Consider `CC1(C)C(C=O)=CCC1CC(N)=O` (stereo not given), for which the growth inhibition reads like this: (at 1.2 µM) -1%; (at 3.7 µM) 1%; (at 11.0 µM) 4%; (at 33.0 µM) 9%; (at 100.0 µM) 83% (active).

`COc1ccc(/C=C2\SC(=S)N(C=C3C(=O)NC(=S)NC3=O)C2=O)cc1OC`: the growth inhibition reads like this: (at 1.2 µM) 1%; (at 3.7 µM) 7%; (at 11.0 µM) 52%; (at 33.0 µM) 92% (active); (at 100.0 µM) 95% (active).

For the compound `Cc1cc(O)c2c(c1)C(=O)C=C(Br)C2=O`, the growth inhibition was -4% (at 1.2 µM); 7% (at 3.7 µM); 54% (at 11.0 µM); 99% (active) (at 33.0 µM); 97% (active) (at 100.0 µM).

On to `CN(Cc1cnc2nc(N)nc(N)c2n1)c1ccc(C(=O)NC(CCC(=O)O)C(=O)O)c2ccccc12` (stereo not given), for which the growth inhibition (at 1.2 µM) was -50%; the growth inhibition (at 3.7 µM) is -45%; the growth inhibition (at 11.0 µM) is -4%; the growth inhibition (at 33.0 µM) was 39%; the growth inhibition (at 100.0 µM) is 78% (active).

As for `CCOc1ccc(C(=O)CCC(=O)O)c(C)c1`, the growth inhibition (at 1.2 µM) is 1%; the growth inhibition (at 3.7 µM) is 2%; the growth inhibition (at 11.0 µM) was 2%; the growth inhibition (at 33.0 µM) is 6%; the growth inhibition (at 100.0 µM) is 16%.

Turning to `Cc1c2cc[n+](CCN3CCCCC3)cc2c(C)c2c1[nH]c1ccc(O)cc12`, the growth inhibition was 5% (at 1.2 µM); 4% (at 3.7 µM); 5% (at 11.0 µM); 12% (at 33.0 µM); 96% (active) (at 100.0 µM).

On to `CC(=O)OCC1OC(O[C@H]2C=C[C@@H](C(=O)OCc3ccccc3)n3c(=O)n(-c4ccccc4)c(=O)n32)C(OC(C)=O)C(OC(C)=O)C1OC(C)=O` (stereo not given in full), for which the growth inhibition is -36% (at 1.2 µM); -18% (at 3.7 µM); 19% (at 11.0 µM); 98% (active) (at 33.0 µM); 97% (active) (at 100.0 µM).
